# Shown are actives, neighbours in structure and some others; about 12% of the full set was active somewhere.
# PI5P4K alpha inh = blocks human PI5P4K alpha kinase activity. max response, %. P48426. PI5P4Kalpha enzyme, ADP-Glo luminescence, 60 min; hits give low values. actives 1.2% (n = 330,000); active = max response of -50% or lower; inconclusive = between -30% and -50%; inactive = -30% or higher; note: value at the top dose of about 77 µM
#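 Human PI5P4Kalpha with substrate in 0.038 M HEPES pH 7.4, 0.28 mM EGTA, 0.1% CHAPS, 5% DMSO; reaction started with 5 microM ATP (final), 60 min at room temperature. ADP formed read by ADP-Glo luminescence.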
# G9a block = inhibitors of human histone lysine methyltransferase G9a. actives 8.8% (n = 350,000). Q96KQ7. Potency, µM (highest dose often 102 µM), usual class: inhibitors. AID 504332. G9a H3K9 monomethylation, AlphaScreen, 2 h; note: nearly all actives have a fitted effect of over 75% in size
#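 Readings reflect AlphaScreen signal from monomethyl-H3K9 antibody detection. HMT at 20 nM; substrate b-H3K9 500 nM; cofactor SAM 20 uM; 2 h RT reaction; compounds tested as titrations in qHTS with 15 min preincubation.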
# PLK1 PBD block = PLK1 (human) polo-box domain binding inhibition. P53350. Plk1 PBD binding of FITC phosphopeptide, fluorescence polarization. Potency, µM, hits mostly inhibitors. actives 2.8% (n = 360,000). AID 720504; note: series mostly up to about 57 µM; nearly all actives have a fitted effect of over 65% in size
# JMJD2A Tudor = JMJD2A Tudor domain (human) inhibition | actives 4.4% (n = 390,000) | Potency, µM (titrated, usually from 114 µM), hits mostly inhibitors | AID 504339 | AlphaScreen JMJD2A-Tudor / H3K4me3 peptide binding; note: nearly all actives have a fitted effect of over 50% in size
# HP1b binding inh = blocks HP1-beta chromodomain binding to methylated histone tails; AlphaScreen HP1-beta / biotin-H3K9me3 peptide binding; AID 540317; P83916; Potency, µM (top dose mostly 114 µM), most hits filed as inhibitors; actives 0.56% (n = 390,000); note: nearly all actives have a fitted effect of over 70% in size
#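 AlphaScreen: HP1-beta (50 nM) preformed 30 min with biotin-H3(1-18)K9me3 peptide (50 nM) in PBS pH 7.4, 0.01% Tween-20. Compound added for 30 min at RT, then streptavidin donor/nickel chelate acceptor beads (10 ug/mL) for 30 min.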
# BAZ2B block = inhibitors of human BAZ2B bromodomain. AID 504333. Q9UIF8. Potency, µM (highest dose often 114 µM), actives largely listed as inhibitors. actives 4.4% (n = 360,000). AlphaScreen BAZ2B-H3K14Ac peptide displacement; note: nearly all actives have a fitted effect of over 60% in size
# Target sequence (Q9UIF8 whole entry, looked up): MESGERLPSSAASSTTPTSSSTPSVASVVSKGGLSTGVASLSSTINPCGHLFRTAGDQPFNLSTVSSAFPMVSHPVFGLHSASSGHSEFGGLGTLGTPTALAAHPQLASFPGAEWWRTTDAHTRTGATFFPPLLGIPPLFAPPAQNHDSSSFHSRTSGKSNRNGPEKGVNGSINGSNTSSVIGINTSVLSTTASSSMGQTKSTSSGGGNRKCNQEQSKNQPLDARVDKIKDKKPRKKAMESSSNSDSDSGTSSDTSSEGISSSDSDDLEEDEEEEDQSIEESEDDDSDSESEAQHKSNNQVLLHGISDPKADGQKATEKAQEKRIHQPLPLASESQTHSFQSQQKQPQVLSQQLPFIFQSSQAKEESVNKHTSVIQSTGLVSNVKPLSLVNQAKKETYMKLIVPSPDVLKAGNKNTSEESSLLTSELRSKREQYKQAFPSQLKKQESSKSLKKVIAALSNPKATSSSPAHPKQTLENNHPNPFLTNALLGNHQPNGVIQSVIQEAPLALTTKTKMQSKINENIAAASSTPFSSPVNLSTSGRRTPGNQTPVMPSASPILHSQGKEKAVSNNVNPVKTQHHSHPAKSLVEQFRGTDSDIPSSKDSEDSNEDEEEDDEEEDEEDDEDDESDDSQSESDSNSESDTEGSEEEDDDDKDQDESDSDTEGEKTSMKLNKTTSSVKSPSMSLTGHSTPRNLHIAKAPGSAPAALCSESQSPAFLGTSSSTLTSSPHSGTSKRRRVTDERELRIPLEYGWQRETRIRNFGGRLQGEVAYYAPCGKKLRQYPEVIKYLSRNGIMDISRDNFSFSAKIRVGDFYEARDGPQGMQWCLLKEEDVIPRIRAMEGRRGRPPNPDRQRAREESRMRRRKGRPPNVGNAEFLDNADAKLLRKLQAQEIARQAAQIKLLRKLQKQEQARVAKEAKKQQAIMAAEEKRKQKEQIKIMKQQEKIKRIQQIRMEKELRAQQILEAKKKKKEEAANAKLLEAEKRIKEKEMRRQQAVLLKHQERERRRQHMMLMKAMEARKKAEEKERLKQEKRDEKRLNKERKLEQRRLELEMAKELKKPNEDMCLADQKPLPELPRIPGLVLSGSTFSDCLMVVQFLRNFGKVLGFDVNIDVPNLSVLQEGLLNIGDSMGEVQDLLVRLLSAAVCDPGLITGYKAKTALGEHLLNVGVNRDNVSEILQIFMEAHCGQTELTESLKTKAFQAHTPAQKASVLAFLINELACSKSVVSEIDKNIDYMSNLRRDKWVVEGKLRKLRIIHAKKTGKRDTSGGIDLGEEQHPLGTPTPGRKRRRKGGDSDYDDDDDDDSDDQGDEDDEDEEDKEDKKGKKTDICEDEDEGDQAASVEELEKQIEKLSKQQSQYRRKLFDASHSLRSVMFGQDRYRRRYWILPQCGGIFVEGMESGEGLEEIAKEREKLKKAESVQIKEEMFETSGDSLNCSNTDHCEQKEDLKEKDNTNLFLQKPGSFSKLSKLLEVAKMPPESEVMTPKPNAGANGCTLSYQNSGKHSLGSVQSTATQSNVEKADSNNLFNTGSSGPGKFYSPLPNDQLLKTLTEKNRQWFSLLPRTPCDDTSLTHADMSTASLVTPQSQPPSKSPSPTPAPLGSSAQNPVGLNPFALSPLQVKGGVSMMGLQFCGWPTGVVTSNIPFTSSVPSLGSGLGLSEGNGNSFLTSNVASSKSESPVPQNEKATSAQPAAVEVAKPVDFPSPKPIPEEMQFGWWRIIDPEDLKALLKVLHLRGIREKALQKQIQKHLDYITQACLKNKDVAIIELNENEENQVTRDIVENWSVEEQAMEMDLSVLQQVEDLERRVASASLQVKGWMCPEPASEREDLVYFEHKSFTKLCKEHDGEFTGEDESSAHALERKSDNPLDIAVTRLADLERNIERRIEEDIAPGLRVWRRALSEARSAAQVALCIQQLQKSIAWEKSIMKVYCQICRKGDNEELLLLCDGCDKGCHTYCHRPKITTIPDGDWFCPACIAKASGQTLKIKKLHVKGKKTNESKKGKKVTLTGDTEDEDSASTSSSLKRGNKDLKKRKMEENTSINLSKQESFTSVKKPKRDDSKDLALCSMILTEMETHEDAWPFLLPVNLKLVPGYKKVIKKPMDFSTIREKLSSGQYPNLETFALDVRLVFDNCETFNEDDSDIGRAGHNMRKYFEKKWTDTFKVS
#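 Protein-peptide AlphaScreen: BAZ2B 50 nM, b-H3K14Ac 50 nM, 1x PBS pH 7.4 + 0.01% Tween-20. Preincubation 30 min RT; cpd 30 min RT (top 110 uM); beads 20 min RT, light-protected.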
# A number is an active result; . = inactive; ? = inconclusive; / = not tested or not shown; [ ] = remark or other dose. Unless noted, calls come from the whole dose curve; as a rule, active = well fitted curve in the direction sought with a large enough effect; inconclusive = small, poorly fitted or top-dose-only effect, or another doubt; inactive = no such curve, though single readings can be large; an effect the other way counts as inactive or inconclusive.
SMILES,PI5P4K alpha inh,G9a block,PLK1 PBD block,JMJD2A Tudor,HP1b binding inh,BAZ2B block
CS(=O)(=O)NCCCCCCNS(C)(=O)=O,.,50.1µM,.,.[11.4 µM],.,.
CCOC(=O)c1sc(NC(=O)CSc2nc(-c3ccco3)cc(C(F)(F)F)n2)c(C(=O)OCC)c1C,.,/,.,.,.,/
Cc1ccc2c(n1)sc1c(=O)n(-c3cccc(C(F)(F)F)c3)nnc12,/,.,/,.,.,.
COc1ccc(N2CCN(C(CNS(=O)(=O)c3ccc(OC)c(C)c3)c3ccco3)CC2)cc1 (stereo not drawn),/,7.9µM,/,25µM,?,25µM
CCCc1nc2ccccc2c(C(=O)N(CC)CC(=O)NCc2cccs2)c1CC,.,35µM,.,.,.,.
CCN(CCCNS(=O)(=O)c1ccc2c(c1)CCN2C(C)=O)c1cccc(C)c1,.,?,.,22µM,.,?
O=C1Nc2ccccc2/C1=N\N=C\C1=C(N2CCOCC2)C(=C\c2ccccc2)/CC1,/,?,/,/,/,7.1µM
COc1ccc(CNCCC(c2ccc(OC(C)C)cc2)c2ccccc2OC)cc1 (stereo not drawn),.,.[2.33 µM],.,.,.,?
Cc1ccc(Nc2c([N+](=O)[O-])ccc3nonc23)c(C)c1,.,?,.,?,?,?
O=C1CC(c2ccco2)c2ccc3ccccc3c2N1 (stereo not drawn),.,50µM,.,?,.,50µM
COc1ccc(-c2cc(C(F)(F)F)nc(SCc3cccc(C(=O)O)c3)n2)cc1,/,.,21.2µM,?,.,.
N[C@@H](Cc1ccc(O)c(I)c1)C(=O)O,/,.,/,/,/,.
O=C(O)CSc1nnc2n(-c3ccccc3)c(=O)c3ccccc3n12,.,.,.,.,.,.
COc1cccc2c1cc1c(=O)n(CC(=O)N3CCC(C)CC3)nc(C)n12,.,.,.,.,.,.
CCCCc1ccc(Nc2cc(C)nc(-n3nc(C)cc3C)n2)cc1,/,.,/,?,.,.
CC1CC(C)CN(C(=O)CCc2nnc3ccc(N4CCCCC4)nn23)C1 (stereo not drawn),.,79µM,30µM,40µM,.,.
O=C(c1ccc(Cl)c([N+](=O)[O-])c1)N(Cc1ccccc1)C1CCS(=O)(=O)C1 (stereo not drawn),.,.,.,.,.,.
O=C(COCc1cc(-c2ccc(F)cc2)on1)Nc1cc(Cl)cc(Cl)c1,/,.,/,.,.,.
CCn1c(CN2CCN(c3cccc(Cl)c3)CC2)nc2c1c(=O)[nH]c(=O)n2C,/,.,/,.,.,.
CCOc1cc(CNc2ccccc2)cc(Br)c1OCc1ccc(F)cc1,.,.,.,.,.,.
CCOc1cccc(-c2nn(-c3ccccc3)cc2/C=C(/C#N)C(=O)NCCCn2ccnc2)c1,.,?,.,?,?,35.5µM
CCCCn1nnnc1C1(C)CCC(=O)N1C1CC1 (stereo not drawn),.,/,.,/,/,/
CC1=CC(C)=Nc2ccccc2N1,/,40µM,.,.,.,?
Cc1ccc(NC(=O)CCC(=O)NNC(=S)Nc2ccccc2)c(C)c1,.,/,.,.,.,.
Cc1ccc(C)c(NC(=O)CNC(=O)N2CC(=O)Nc3ccccc32)c1,.,.,.,.,.,.
SMILES,PI5P4K alpha inh,G9a block,PLK1 PBD block,JMJD2A Tudor,HP1b binding inh,BAZ2B block
Cc1ccccc1N1CCN(C2=NC(=O)/C(=C\c3cccs3)S2)CC1,.,50µM,.,.,.,.
Cc1cc2c(=O)n(C)c(SCC(=O)Nc3ccccc3)nc2s1,.,.,.,.,.,.
Cc1ccc(Nc2cc(C)c3c(O)cccc3n2)cc1C,.,/,.,?,.,45µM
O=C(OCC#CCSc1nnc(-c2cccc3ccccc23)o1)c1ccccc1F,/,/,/,.,/,/
Cc1ccc(CN(C(=O)COc2ccc(Cl)c(C)c2)C2CCS(=O)(=O)C2)o1 (stereo not drawn),/,.,/,?,.,?
O=C(O)c1cc(-c2ccc(/C=C3\NC(=O)N(c4ccc(Cl)cc4)C3=O)o2)ccc1Cl,?,10µM,12µM,32µM,?,45µM
N#CCC(=O)Nc1ccc(C(=O)OCC(=O)N=c2sccn2Cc2ccccc2Cl)cc1,-52.7,.[0.501 µM],.,.,.,.
CC/C(=N\Nc1ccccc1[N+](=O)[O-])c1ccc(O)cc1,.,/,.,14µM,13µM,6.3µM
CCN(CC)C(=O)CN1C(=O)C2(OCC(C)(C)CO2)c2ccccc21,.,.[12.7 µM],.,.,.,.
COc1ccc(S(=O)(=O)Nc2cc3c4c(c2)C(C)C(=O)N4CCC3)cc1OC (stereo not drawn),.,45µM,.,.,.,.
COc1ccc(NC(=O)Cc2nnc(SCC(=O)Nc3nccs3)n2C)cc1,.,.,.,?,.,.
O=C1CCC2S/C(=C/Nc3ccc(C(F)(F)F)cc3)C(=O)N12 (stereo not drawn),.,?,9.47µM,.[11.4 µM],.,?
c1csc(CN2CCOCC2)c1,/,8.9µM,.,2.8µM,?,35µM
COC(=O)/C(=C/c1c[nH]c2ccccc12)[N+](=O)[O-],/,?,2.38µM,.,.,.
CCOc1ccc2c(c1)c(N=Nc1cccc(C(=O)O)c1)c(O)n2C,.,?,.,?,.,?
Cc1ccc(NC(=O)Cn2c(=O)n(CC(=O)NCCc3ccccc3)c(=O)c3ccccc32)cc1,/,.,/,.,.,.
CCOc1ccc2nc(N3CCCC(C(=O)NCc4ccc(OC)cc4)C3)sc2c1 (stereo not drawn),/,.,/,.,.,.
NCc1csc(Nc2ncccn2)n1,.,/,.,/,/,/
CCCn1cnc2cc(NCc3ccccc3O)ccc21,.,39.8µM,.,.,.,.
O=C(NCC(c1ccc2c(c1)OCO2)N1CCN(c2ccccc2)CC1)c1ccccc1 (stereo not drawn),/,.,/,?,.,?
CCOC(=O)c1sc(N/N=C/c2cccc(C)c2)nc1C,.,.[2.33 µM],.,.,.,.
C[C@@H](C(=O)NCc1ccco1)N1C(=O)N2CCc3c([nH]c4ccccc34)[C@@]2(C)C1=O,.,?,.,.,.,50.1µM
